{"source": "the supplement of paper PMC11417369", "note": "± gives the standard deviation of the averaged measurements. Whole data set: some 25,000 sequences, median “ln(normalized median fluorescence intensity)” near 8.6, cut for the highest 2% near 10. Many of the other results were omitted from the sample, so the highest values are more common in it than they were.", "data": [{"tested_on": "PfAP2-EXP AP2 domain (GST-tagged)", "assay": "gcPBM binding intensity (ln(normalized median fluorescence intensity)); higher = stronger DNA binding", "procedure,_shortened": "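DNA-binding domains from P. falciparum, fused to GST and produced in E. coli, were put on an Agilent 4 × 180k double-stranded probe array for 1 h in 1× PBS holding 1% milk, 0.2 mg/ml BSA, 0.5% salmon testes DNA and 0.03% Triton X-100. Probes were primer-extended, 36 bp long and drawn from intergenic genomic regions, with negative controls included. After Alexa488 anti-GST antibody detection and a 488 nm scan, binding intensity was set as the highest Masliner-normalised natural-log median intensity across replicate spots of either probe orientation.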", "values": [{"sequence": "TAATTATTTTCGGTACGTACTAATGTATATATAATT [XGTACX_site3895]", "gcPBM binding intensity (ln)": "8.67 ± 0.42"}, {"sequence": "TAAAAAATTATATTCACACACATACACATATATATA [CACACA_site545]", "gcPBM binding intensity (ln)": "8.54 ± 0.43"}, {"sequence": "TTTCAAAAATGAGTTACACACACACGGATATAAATA [CACACA_site7116]", "gcPBM binding intensity (ln)": "8.88 ± 0.56"}, {"sequence": "TAAAAAATAAGATATACACACATATATATATATATA [CACACA_site2324]", "gcPBM binding intensity (ln)": "10.2 ± 0.42"}, {"sequence": "ATAATATTAGTAAACACACTCAAATTATATATGATA [CACACA_site5721]", "gcPBM binding intensity (ln)": "8.28 ± 0.59"}, {"sequence": "ATATTATATATATACACACACACATGCATGCACCTA [CACACA_site106]", "gcPBM binding intensity (ln)": "10.07 ± 0.099"}, {"sequence": "ATATATTTTATATGTGTGCACTATATATATATATAT", "gcPBM binding intensity (ln)": "10.3 ± 0.18"}, {"sequence": "ATATTTATTTATTTATGTACGCACACAGTTGATATT [XGTACX_site5808]", "gcPBM binding intensity (ln)": "8.92 ± 0.4"}, {"sequence": "TATATTTTACTCTTCACACATATACTCAATTTATAT [CACACA_site5357]", "gcPBM binding intensity (ln)": "8.94 ± 0.31"}, {"sequence": "TAGCTCGTTCGGAGCACACACATATATATATATATA [CACACA_site1948]", "gcPBM binding intensity (ln)": "10.3 ± 0.28"}, {"sequence": "TATATATATATAATGTGTACACAAATATATATTATA [XGTACX_site8786]", "gcPBM binding intensity (ln)": "9.74 ± 0.23"}, {"sequence": "ATGTAGATATATATCTGTACGTATATGTAAATATTA [XGTACX_site1516]", "gcPBM binding intensity (ln)": "8.72 ± 0.35"}, {"sequence": "AACATATAAATAAACTGTACATATATATATATATAT [XGTACX_site1056]", "gcPBM binding intensity (ln)": "10.1 ± 0.39"}, {"sequence": "TATATAGAGAGATATGCACACTGTATGAATGCCCCC [CACACA_site5476]", "gcPBM binding intensity (ln)": "10.3 ± 0.38"}, {"sequence": "AAAAAATAAATAAATACACACAAATATATATATATA [CACACA_site2543]", "gcPBM binding intensity (ln)": "10.2 ± 0.071"}, {"sequence": "ACATTATATAAAATATGTACACATAAATAAATAAAT [XGTACX_site5031]", "gcPBM binding intensity (ln)": "8.73 ± 0.41"}, {"sequence": "TCAAAGCACAGATACACACACATATATATATATATA [CACACA_site287]", "gcPBM binding intensity (ln)": "10 ± 0.42"}, {"sequence": "TATATATATAAATACACACACACATATATATATATA [CACACA_site4585]", "gcPBM binding intensity (ln)": "10 ± 0.16"}, {"sequence": "TTTATTTTGTAGTGTACACATATATATATATATATA [CACACA_site5843]", "gcPBM binding intensity (ln)": "10.3 ± 0.36"}, {"sequence": "TAAATAAATACATACACACACATACATATATATATA [CACACA_site3129]", "gcPBM binding intensity (ln)": "9.86 ± 0.26"}, {"sequence": "AAAAAATACATCAAAAGAAACATATATATATATATA [GTGCAC_negctrl_site719]", "gcPBM binding intensity (ln)": "10.2 ± 0.67"}, {"sequence": "AATCCACAAAGACACACACACACATATATATATATA [CACACA_site1269]", "gcPBM binding intensity (ln)": "10.2 ± 0.35"}, {"sequence": "AAAAAAAAAAAACACACACACATATATATATATATA [CACACA_site732]", "gcPBM binding intensity (ln)": "10.2 ± 0.38"}, {"sequence": "ATTTAAAAAAGAAAGGTGCATTTCAATAATGTAAAA [GTGCAC_site9585]", "gcPBM binding intensity (ln)": "8.62 ± 0.15"}, {"sequence": "AAAAAAAAAAAAAATACACACATATATAAATAAATA [CACACA_site6459]", "gcPBM binding intensity (ln)": "8.31 ± 0.45"}, {"sequence": "CTATTATAATATTTTACACACCATGTAAGATATATA [CACACA_site7492]", "gcPBM binding intensity (ln)": "8.46 ± 0.35"}, {"sequence": "AACATATTTATGATGTGTACCTACATAATAGAATTT [XGTACX_site141]", "gcPBM binding intensity (ln)": "8.38 ± 0.32"}, {"sequence": "TTTATACTTTCAAAATGTACATATATATATATATAT [XGTACX_site6241]", "gcPBM binding intensity (ln)": "10.2 ± 0.24"}, {"sequence": "GCGTTATTAAATAATTCACACACATATATATATATA [CACACA_site8711]", "gcPBM binding intensity (ln)": "10 ± 0.38"}, {"sequence": "TTTTAATTAAAACACACACACACATATATATATATA [CACACA_site2291]", "gcPBM binding intensity (ln)": "10.2 ± 0.23"}, {"sequence": "AAAAAAAAAAAACACACACACACACCCATACATACA [CACACA_site707]", "gcPBM binding intensity (ln)": "8.65 ± 0.56"}, {"sequence": "AGAAATAAGAAATATACACACATATATATATATATA [CACACA_site2808]", "gcPBM binding intensity (ln)": "10.2 ± 0.18"}, {"sequence": "ATATATTATTATACATGTACATATATAGATATATAT [XGTACX_site4358]", "gcPBM binding intensity (ln)": "8.53 ± 0.35"}, {"sequence": "TATATATATATATATACACACATATACATATTGTTT [CACACA_site3499]", "gcPBM binding intensity (ln)": "10.2 ± 0.32"}, {"sequence": "CACATATATACACATACACACACACCCATACACCCA [CACACA_site8505]", "gcPBM binding intensity (ln)": "8.77 ± 0.33"}, {"sequence": "TTGGTGATATTTTTCTCACACATTTACCAGAGATGT [CACACA_site4684]", "gcPBM binding intensity (ln)": "8.44 ± 0.37"}, {"sequence": "TTCTGTCAATATGCTTGTACGAAATATTTCGTAATT [XGTACX_site3182]", "gcPBM binding intensity (ln)": "8.87 ± 0.4"}, {"sequence": "TTGTTTCCTTAATATTCACACACATATATATAATAT [CACACA_site8553]", "gcPBM binding intensity (ln)": "8.89 ± 0.48"}, {"sequence": "TTTCTTCATTTTTTCACACATAAGAAAATATAATCA [CACACA_site4275]", "gcPBM binding intensity (ln)": "8.46 ± 0.46"}, {"sequence": "GAAATTAAATGACATACACACTATATTATATATTTT [CACACA_site5693]", "gcPBM binding intensity (ln)": "8.34 ± 0.35"}, {"sequence": "ATATTGTTATATGTTTGTACATATTTTTTATATTTT [XGTACX_site6834]", "gcPBM binding intensity (ln)": "8.93 ± 0.91"}, {"sequence": "TATTATAAATAAATAGAAAAAAAAATGATAAATGGA [CACACA_negctrl_site865]", "gcPBM binding intensity (ln)": "8.62 ± 0.42"}, {"sequence": "AAGATATGAGGGAATACACACATATATATATATATA [CACACA_site1581]", "gcPBM binding intensity (ln)": "10.2 ± 0.43"}, {"sequence": "TATACACATATTTTTACACACATATTTTTTCATATA [CACACA_site7244]", "gcPBM binding intensity (ln)": "8.7 ± 0.38"}, {"sequence": "CACAAATAAATACATACACACATATATACTCATATA [CACACA_site4379]", "gcPBM binding intensity (ln)": "8.37 ± 0.49"}, {"sequence": "AAATTAATATAAATATGTACATAAATAATAAAATAT [XGTACX_site6131]", "gcPBM binding intensity (ln)": "8.71 ± 0.5"}, {"sequence": "TTTGTAATAACATATGCATGTTCAAAAAATAAAATA [TGCATGCA_site817]", "gcPBM binding intensity (ln)": "8.4 ± 0.36"}, {"sequence": "TTTTTTTTTTTTTTTTTTTTTTTTTTTTTTTGGGGG [CACACA_negctrl_site1570]", "gcPBM binding intensity (ln)": "9.13 ± 0.49"}, {"sequence": "AATAACCACCAACACACACACATATATATATATATA [CACACA_site3540]", "gcPBM binding intensity (ln)": "10.2 ± 0.45"}, {"sequence": "ATTCTTTATTATTCGCCACACACATATATATATATA [CACACA_site9009]", "gcPBM binding intensity (ln)": "10.2 ± 0.28"}]}]}
